Five compounds from PubChem BioAssay can be followed below.

The nature of assay [1]: yeast TOR pathway RPL19A-GFP modulators, primary screen, cell-based, S. cerevisiae, multiplex flow cytometry (AID 1862; in the data active means percent of DMSO control GFP below about 86%;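 further: lower values mimic rapamycin by blocking the RPL19A rise seen in DMSO cells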). The conditions noted are these: S. cerevisiae RPL19A-GFP strain, flow cytometry fluorescence, 3 h; at 10 µM; stronger effect = lower value. (A flow cytometer gives signals particle by particle.)
Assay [2] can be described thus: modulators of MEP2-GFP levels in yeast, primary screen, S. cerevisiae, multiplex flow cytometry (AID 1867;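 active means GFP response, as percent of the DMSO control, above the screen-wide mean plus 3 SD, about 139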;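 further: median GFP channel fluorescence of barcode-gated MEP2-GFP cells measured by flow cytometry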). Particulars: S. cerevisiae MEP2-GFP strain, 3 h, at 10 µM, stronger effect = higher value, 100% means same as DMSO wells.
The nature of assay [3]: modulators of CIT2-GFP expression in yeast, primary screen, S. cerevisiae, GFP fusion, multiplex flow cytometry (AID 1870;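 active means percent response above a set limit, the screen-wide mean plus 3 SD, cut at about 130% in these data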;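 further: barcoded CIT2-GFP strain pooled with four other GFP strains with rapamycin as positive control; median GFP fluorescence per well over plate mean of DMSO wells so 100% = DMSO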). The conditions noted are these: 3 h, at 10 µM, stronger effect = higher value.
A short description of assay [4]: modulators of LAP4-GFP expression in yeast, primary screen, S. cerevisiae, multiplex flow cytometry (AID 1873;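 active means GFP signal, as percent of the solvent control, above the screen mean plus 3 SD, about 149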). Particulars: 3 h, at 10 µM, stronger effect = higher value.
Assay [5] can be described thus: modulators of AGP1-GFP expression in yeast TOR pathway, primary screen, cell-based, multiplex flow cytometry, S. cerevisiae (AID 1887;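 active means GFP signal above the screen-wide mean plus 3 SD, that is over about 124.5% of the solvent control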;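 further: AGP1-GFP fusion strain of S. cerevisiae within a five-strain barcoded multiplex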). The conditions noted are these: 3 h, at 10 µM, stronger effect = higher value.
Assay [6] is described as follows: inhibitors of CD8+ T cell-vesicle binding, pilot screen, LFA-1/ICAM-1 modulator project, MLPCN validation set, flow cytometry (AID 2523).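 On vesicle binding response: mean PE anti-B7-1 fluorescence of CD8+ cells relative to row control; 100% = QL9-loaded vesicles with DMSO vehicle in the same plate row.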 Particulars: 2C mouse CD8+ T cells, at 7 µM, stronger effect = lower value; double positive events: measured here: CD8+/vesicle+ event percentage.
Assay [7] has as its target Integrin beta-1 (Homo sapiens) + Integrin alpha-4 (Homo sapiens) (UniProt P13612+P05556). As to the kind of experiment: inhibition of HUTS-21 binding to VLA-4, pilot screen, VLA-4 allosteric modulator project, U937 cells, HUTS-21 mAb, flow cytometry, validation set (AID 2674;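 active means inhibition above 50%, about 3 SD of the validation set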;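 further: antibody binding induced by the VLA-4 ligand LDV present at three times its Kd; 0% = LDV ligand with antibody and no compound and 100% = antibody without LDV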). The conditions noted are these: HUTS-21 LIBS mAb binding, at 6.7 µM, stronger effect = higher value, binding induced by LDV ligand.

A short description of assay [8]: superoxide lowering in aged yeast cells, pilot screen, validation compound set (AID 2706;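 active means superoxide response below 65% of plate, a cut near 3 SD across the whole screen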;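 further: yeast exposed to compound for one week at 30 degrees C before staining; 100% = mean of all compound wells on the same plate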). Particulars: S. cerevisiae aging, superoxide DHE fluorescence; at 10 µM; stronger effect = lower value.
The target of assay [9] is Beta-adrenergic receptor kinase 1 (Homo sapiens) (UniProt P25098). The experiment in a line: GRK2 binders displacing RNA aptamer, biochemical, validation, human GRK2, bead flow cytometry (AID 488806;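 active means aptamer binding inhibition above 30%, about 3 SD of noise from non-fluorescent compounds; inactive means inhibition at or below 30%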). Particulars: bead-bound GRK2, FAM-aptamer displacement, at 10 µM, stronger effect = higher value.
Assay [10] addresses Beta-2 adrenergic receptor (Homo sapiens) (UniProt P07550). The experiment in a line: beta2AR agonists driving receptor internalization, pilot screen, cell-based, FAP fluorogen, flow cytometry, validation set (AID 504459;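 active means percent response above 42, roughly 3 SD of non-fluorescent test compounds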;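 further: agonist-driven loss of surface beta2AR via internalization measured by FAP dye flow cytometry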). The conditions noted are these: Am2.2-beta2AR cells, FAP surface receptor flow cytometry; at 10 µM; stronger effect = higher value.
In assay [11] the target is AP-2 complex subunit beta (Homo sapiens) (UniProt P63010). As to the kind of experiment: inhibitors of arrestin peptide binding to AP2, pilot screen, biochemical, validation set, GST-AP2 beads, flow cytometry (AID 504541;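 active means inhibition above 54%, about 3 SD of non-fluorescent compounds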;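 further: AP2 carries R879A mutation and is captured from E. coli lysate; bead-bound FITC arrestin peptide fluorescence measuring arrestin peptide binding to AP2; 0% = DMSO wells and 100% = excess unlabeled arrestin peptide control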). Particulars: FITC arrestin peptide, at 10 µM, stronger effect = higher value, AP2 beta2 appendage fragment, R879A mutant.
A short description of assay [12]: yeast V-ATPase proton transport modulators, S. cerevisiae, pHLuorin, HTS validation (AID 504600; in the data active means response above about 15%;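 further: plate controls were DMSO for no effect and reference compound for full effect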). Particulars: S. cerevisiae pHLuorin cytosolic pH, at 10 µM, stronger effect = higher value.
Assay [13] concerns anti-desmoglein-3 scFv antibody binding to human DSG3. As to the kind of experiment: inhibitors of anti-DSG3 scFv binding to DSG3, pilot screen, biochemical, validation compound set, bead-based, flow cytometry (AID 588368;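 active means binding below the plate cutoff, the plate median minus 3 SD, with a reading above zero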;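 further: signal is the median channel fluorescence of bead-bound GFP antibody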). Particulars: Protein G beads, DSG3-Fc, scFv-GFP binding, at 10 µM, stronger effect = lower value.
A short description of assay [14]: inhibitors of fungal efflux pumps CDR1, CDR2, MDR1, pilot screen, validation compound set, multiplex, phenotypic (AID 588506;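 active means efflux inhibition above 0.42, the validation set average plus 4 SD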;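 further: Nile Red retained in cells so higher fluorescence means more efflux inhibition; 0 = negative control wells and 1 = enniatin B 25 µM full block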). The conditions noted are these: S. cerevisiae pump-expressing triplex, Nile Red efflux flow cytometry; at 10 µM; stronger effect = higher value; the pumps come from Candida albicans.
For assay [15], the target named is ATP-binding cassette sub-family B member 6 (Homo sapiens) (UniProt Q9NP58). The experiment in a line: ABCB6 transporter inhibitors, pilot screen, K562-ABCB6 cells, flow cytometry, validation set (AID 588550;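 active means inhibition above the screen-wide mean plus 3 SD, about 51%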;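 further: 0% = DMSO wells and 100% = benzethonium chloride 70 µM positive control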). The conditions noted are these: K562-ABCB6 porphyrin accumulation, 1 h, at 10 µM, stronger effect = higher value.
Assay [16] can be described thus: promoters of myeloid differentiation in arrested cells, primary screen, cell-based, GFP/MAC1 double positive, flow cytometry, validation set (AID 588685;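 active means differentiation response of at least 50%, scaled between solvent and reference control, from cells with both markers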;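 further: compound exposure lasts four days before antibody staining and flow analysis; 0% = DMSO wells and 100% = 5 µM fulvestrant positive control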). The conditions noted are these: ER-HoxA9 marrow cells, stronger effect = higher value, normalized: vehicle 0, fulvestrant 100.

The structures appear in SMILES notation. Values joined by “and” are separate entries in the source; they are usually repeats but may differ in a detail not shown here. Equal values may be shown once. Records with an inconclusive call do not appear. Active and inactive are the calls of the source.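 How the source made its calls, unless noted: active means response below a set limit, under 55% cells CD8-positive and vesicle-bound, and CD8 cells' 90th-percentile brightness under 279; inactive means the rest.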

Beta-2 adrenergic receptor (Homo sapiens), sequence (P07550 whole entry, looked up): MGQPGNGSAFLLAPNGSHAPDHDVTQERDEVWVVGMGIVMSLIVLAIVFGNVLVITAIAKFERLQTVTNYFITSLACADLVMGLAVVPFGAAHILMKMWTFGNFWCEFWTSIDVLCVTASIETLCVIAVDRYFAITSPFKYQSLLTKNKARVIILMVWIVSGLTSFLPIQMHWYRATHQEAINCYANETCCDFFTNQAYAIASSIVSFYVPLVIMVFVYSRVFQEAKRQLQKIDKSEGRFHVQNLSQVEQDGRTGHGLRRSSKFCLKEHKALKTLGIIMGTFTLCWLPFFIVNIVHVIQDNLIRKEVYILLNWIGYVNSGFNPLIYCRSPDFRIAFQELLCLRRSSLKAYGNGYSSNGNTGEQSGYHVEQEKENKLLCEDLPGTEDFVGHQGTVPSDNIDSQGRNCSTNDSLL
AP-2 complex subunit beta (Homo sapiens), sequence (P63010 whole entry, looked up, the tested form may be a part, one chain of several): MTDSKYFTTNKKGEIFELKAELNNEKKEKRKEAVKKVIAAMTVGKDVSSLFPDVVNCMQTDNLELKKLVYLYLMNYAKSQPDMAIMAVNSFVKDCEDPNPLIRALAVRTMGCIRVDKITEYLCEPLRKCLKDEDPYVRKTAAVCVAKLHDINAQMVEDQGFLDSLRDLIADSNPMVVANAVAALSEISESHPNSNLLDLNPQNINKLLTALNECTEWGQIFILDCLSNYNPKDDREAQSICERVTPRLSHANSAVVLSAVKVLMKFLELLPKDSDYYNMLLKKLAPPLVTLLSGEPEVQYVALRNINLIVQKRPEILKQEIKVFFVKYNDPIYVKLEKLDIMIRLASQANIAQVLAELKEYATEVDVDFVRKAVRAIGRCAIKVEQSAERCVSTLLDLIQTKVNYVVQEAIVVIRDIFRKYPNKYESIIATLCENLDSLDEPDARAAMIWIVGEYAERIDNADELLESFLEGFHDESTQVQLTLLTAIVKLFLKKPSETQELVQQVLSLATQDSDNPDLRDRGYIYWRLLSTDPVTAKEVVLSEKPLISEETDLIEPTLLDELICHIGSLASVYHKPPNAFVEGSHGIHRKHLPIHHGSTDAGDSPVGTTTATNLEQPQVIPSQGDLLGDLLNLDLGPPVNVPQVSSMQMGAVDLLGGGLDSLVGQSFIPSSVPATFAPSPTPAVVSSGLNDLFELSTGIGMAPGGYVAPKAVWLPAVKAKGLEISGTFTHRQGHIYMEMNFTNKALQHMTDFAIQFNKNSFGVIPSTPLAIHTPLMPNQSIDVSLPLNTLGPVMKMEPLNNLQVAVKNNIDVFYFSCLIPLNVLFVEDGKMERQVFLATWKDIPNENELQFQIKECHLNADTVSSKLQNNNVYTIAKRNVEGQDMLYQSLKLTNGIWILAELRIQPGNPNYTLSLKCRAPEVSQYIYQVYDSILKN
Integrin beta-1 (Homo sapiens) + Integrin alpha-4 (Homo sapiens), sequence (P05556 whole entry, looked up): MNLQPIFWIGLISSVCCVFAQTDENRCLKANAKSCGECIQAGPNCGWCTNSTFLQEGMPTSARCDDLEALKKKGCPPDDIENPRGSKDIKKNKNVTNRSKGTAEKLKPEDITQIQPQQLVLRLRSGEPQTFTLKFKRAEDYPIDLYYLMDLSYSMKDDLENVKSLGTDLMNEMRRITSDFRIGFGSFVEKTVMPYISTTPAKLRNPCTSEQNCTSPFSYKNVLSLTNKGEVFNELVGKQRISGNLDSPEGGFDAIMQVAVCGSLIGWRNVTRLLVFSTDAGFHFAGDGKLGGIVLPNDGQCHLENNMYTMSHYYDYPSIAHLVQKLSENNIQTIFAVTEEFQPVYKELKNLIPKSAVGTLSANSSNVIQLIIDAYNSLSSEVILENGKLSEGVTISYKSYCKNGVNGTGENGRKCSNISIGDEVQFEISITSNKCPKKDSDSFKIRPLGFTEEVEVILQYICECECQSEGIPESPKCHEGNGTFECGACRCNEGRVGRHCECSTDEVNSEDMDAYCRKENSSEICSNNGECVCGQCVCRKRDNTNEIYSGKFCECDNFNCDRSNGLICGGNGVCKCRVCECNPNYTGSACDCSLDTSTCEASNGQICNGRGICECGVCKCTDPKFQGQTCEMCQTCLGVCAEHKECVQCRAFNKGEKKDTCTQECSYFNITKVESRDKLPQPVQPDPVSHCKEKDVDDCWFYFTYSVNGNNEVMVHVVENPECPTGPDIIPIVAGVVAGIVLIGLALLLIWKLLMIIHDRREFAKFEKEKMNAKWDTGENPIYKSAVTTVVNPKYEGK
Integrin beta-1 (Homo sapiens) + Integrin alpha-4 (Homo sapiens), sequence (P13612 whole entry, looked up): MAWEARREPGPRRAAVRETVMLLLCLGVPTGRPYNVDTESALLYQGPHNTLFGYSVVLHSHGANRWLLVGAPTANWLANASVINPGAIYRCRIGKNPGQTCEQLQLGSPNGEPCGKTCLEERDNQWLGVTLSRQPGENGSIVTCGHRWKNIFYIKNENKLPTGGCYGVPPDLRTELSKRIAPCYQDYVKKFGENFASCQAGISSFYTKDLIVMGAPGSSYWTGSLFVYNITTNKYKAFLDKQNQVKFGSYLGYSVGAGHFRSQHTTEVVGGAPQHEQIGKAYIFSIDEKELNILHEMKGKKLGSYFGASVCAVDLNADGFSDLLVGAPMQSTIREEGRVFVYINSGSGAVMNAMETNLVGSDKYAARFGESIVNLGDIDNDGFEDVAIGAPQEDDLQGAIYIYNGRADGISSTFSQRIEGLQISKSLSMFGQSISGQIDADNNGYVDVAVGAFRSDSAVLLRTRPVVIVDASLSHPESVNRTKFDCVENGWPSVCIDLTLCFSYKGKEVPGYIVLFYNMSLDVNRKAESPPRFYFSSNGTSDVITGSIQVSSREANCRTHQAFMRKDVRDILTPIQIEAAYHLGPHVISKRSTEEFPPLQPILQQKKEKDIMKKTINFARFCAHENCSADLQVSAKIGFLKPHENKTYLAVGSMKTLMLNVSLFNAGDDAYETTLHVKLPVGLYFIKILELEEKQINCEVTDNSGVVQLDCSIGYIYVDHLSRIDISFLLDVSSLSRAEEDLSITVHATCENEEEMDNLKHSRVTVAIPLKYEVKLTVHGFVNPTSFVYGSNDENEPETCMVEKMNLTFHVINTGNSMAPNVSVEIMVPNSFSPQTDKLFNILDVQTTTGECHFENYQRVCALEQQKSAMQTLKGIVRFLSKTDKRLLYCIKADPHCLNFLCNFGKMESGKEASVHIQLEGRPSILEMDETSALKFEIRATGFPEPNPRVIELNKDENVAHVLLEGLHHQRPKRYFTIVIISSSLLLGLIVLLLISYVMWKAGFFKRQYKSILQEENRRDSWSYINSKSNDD
ATP-binding cassette sub-family B member 6 (Homo sapiens), sequence (Q9NP58 whole entry, looked up): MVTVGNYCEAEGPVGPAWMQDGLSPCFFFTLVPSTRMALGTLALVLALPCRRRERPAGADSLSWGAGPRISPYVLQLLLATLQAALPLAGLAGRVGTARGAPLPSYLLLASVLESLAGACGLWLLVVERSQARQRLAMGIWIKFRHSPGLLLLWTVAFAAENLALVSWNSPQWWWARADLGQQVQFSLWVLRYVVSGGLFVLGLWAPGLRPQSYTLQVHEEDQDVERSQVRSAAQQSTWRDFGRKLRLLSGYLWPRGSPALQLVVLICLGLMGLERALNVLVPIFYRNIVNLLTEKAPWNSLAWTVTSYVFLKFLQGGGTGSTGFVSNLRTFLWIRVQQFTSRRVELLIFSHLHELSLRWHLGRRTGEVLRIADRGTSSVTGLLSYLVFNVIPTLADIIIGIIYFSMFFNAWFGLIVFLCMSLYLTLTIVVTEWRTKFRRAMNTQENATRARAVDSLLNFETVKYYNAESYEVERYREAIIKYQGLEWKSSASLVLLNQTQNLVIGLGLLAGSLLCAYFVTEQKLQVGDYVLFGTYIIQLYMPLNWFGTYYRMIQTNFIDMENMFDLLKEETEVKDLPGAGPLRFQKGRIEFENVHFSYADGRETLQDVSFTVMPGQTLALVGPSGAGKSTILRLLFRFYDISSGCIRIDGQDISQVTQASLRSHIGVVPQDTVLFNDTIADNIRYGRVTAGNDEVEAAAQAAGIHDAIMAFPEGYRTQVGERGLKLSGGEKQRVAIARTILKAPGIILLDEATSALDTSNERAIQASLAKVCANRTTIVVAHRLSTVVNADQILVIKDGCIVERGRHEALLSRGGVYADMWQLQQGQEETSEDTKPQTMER
Beta-adrenergic receptor kinase 1 (Homo sapiens), sequence (P25098 whole entry, looked up): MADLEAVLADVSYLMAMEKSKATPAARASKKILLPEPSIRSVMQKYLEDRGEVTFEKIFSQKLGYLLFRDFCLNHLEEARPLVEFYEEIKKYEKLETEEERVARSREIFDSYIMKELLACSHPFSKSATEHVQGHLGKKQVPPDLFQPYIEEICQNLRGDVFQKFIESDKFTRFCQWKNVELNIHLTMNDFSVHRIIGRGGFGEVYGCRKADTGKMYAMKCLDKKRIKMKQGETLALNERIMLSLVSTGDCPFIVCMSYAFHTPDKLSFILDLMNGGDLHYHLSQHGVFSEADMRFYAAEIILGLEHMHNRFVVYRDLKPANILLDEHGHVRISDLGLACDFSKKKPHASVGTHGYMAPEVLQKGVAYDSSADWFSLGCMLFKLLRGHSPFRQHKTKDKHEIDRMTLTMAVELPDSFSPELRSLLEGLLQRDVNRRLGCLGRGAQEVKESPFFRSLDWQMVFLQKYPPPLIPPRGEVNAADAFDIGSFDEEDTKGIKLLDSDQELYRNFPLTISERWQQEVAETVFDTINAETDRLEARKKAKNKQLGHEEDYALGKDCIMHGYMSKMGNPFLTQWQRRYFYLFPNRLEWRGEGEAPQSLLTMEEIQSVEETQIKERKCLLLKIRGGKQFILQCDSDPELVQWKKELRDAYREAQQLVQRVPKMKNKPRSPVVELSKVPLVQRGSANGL

The term inhibition denotes the change of the read-out against control, counted positive when it falls. Take `Nc1ccc(C(=O)O)c(O)c1`: the percent of DMSO control GFP in assay [1] was 102% (inactive). In addition, the GFP response vs DMSO in [2] is 106% (inactive) and 107% (inactive); in assay [4] it was 100% (inactive) and 111% (inactive). In assay [3], the percent response of DMSO control is 99.7% (inactive) and 96.7% (inactive). The GFP response, % of DMSO in assay [5] is 104% (inactive) and 106% (inactive). For the same compound, the double positive events in assay [6] is 61.7% and 60.8%. In addition, in [6], the vesicle binding response is 199% (inactive) and 232% (inactive). Besides, the inhibition in assay [7] was -2.43% (inactive) and 6.4% (inactive); in assay [11], -7.61% (inactive) and 3.32% (inactive); in assay [15] it was 3% (inactive) and 8% (inactive). Moreover, in [8], the superoxide response (% of plate) is 95.4% (inactive) and 103% (inactive). Besides, the aptamer binding inhibition in assay [9] is 5% (inactive) and 4% (inactive). Moreover, the response was -5.54% (inactive) and 8.67% (inactive) in [10]; -2.48% (inactive) and -0.83% (inactive) in assay [12]. The binding (% of control) in assay [13] was 103% (inactive) and 100% (inactive). The efflux inhibition (fraction of control) in [14] was 0.28 (inactive) and -0.03 (inactive). Moreover, the differentiation response in assay [16] is -7.5% (inactive) and -31.2% (inactive).
As to `N#Cc1cc2c([nH]c1=O)CCCC2`, in assay [1], the percent of DMSO control GFP is 103% (inactive). In addition, the results for the GFP response vs DMSO in assay [2] and in assay [4] were 98.3% (inactive) and 90.7% (inactive), respectively. In addition, the percent response of DMSO control in assay [3] is 108% (inactive). The GFP response, % of DMSO in assay [5] was 108% (inactive). Also, the double positive events in assay [6] amounted to 63.2%. Further, the vesicle binding response in assay [6] is 184% (inactive). In addition, the inhibition in assay [7] was 16.1% (inactive); in assay [11], -13.1% (inactive); in [15], -2% (inactive). In assay [8], the superoxide response (% of plate) is 89.5% (inactive). Also, in [9], the aptamer binding inhibition is 0% (inactive). Besides, the response was -10.3% (inactive) in assay [10] and 12.5% (inactive) in assay [12]. Besides, the binding (% of control) in [13] is 97.7% (inactive). In assay [14], the efflux inhibition (fraction of control) is -0.04 (inactive). Also, in assay [16], the differentiation response was -5.62% (inactive).
Consider `NC(=O)c1ccccc1O`, for which the percent of DMSO control GFP in [1] is 103% (inactive). Besides, the GFP response vs DMSO was 108% (inactive) in assay [2] and 95.8% (inactive) in assay [4]. Further, the percent response of DMSO control in assay [3] was 92.8% (inactive). Moreover, the GFP response, % of DMSO in assay [5] is 97.4% (inactive). The compound further registered a double positive events in [6] of 64.5%. The vesicle binding response in [6] was 199% (inactive). For the same compound, the inhibition in assay [7] is 11.1% (inactive); in [11], 33.5% (inactive); in assay [15], 3% (inactive). The superoxide response (% of plate) in assay [8] is 95.9% (inactive). Besides, the aptamer binding inhibition in [9] is -1% (inactive). Further, the response in [10] was 6.88% (inactive); in assay [12] it was -2.79% (inactive). The binding (% of control) in assay [13] was 100% (inactive). Moreover, the efflux inhibition (fraction of control) in [14] is 1.03 (active). The differentiation response in assay [16] was 10.3% (inactive).
Consider `O=C(NC1CCCCC1)c1cc2nc(-c3ccco3)cc(C(F)(F)F)n2n1`, for which, in [1], the percent of DMSO control GFP is 89.5% (inactive). In addition, the GFP response vs DMSO in assay [2] was 106% (inactive); in [4], 78.7% (inactive). Further, the percent response of DMSO control in assay [3] was 102% (inactive). The GFP response, % of DMSO in assay [5] was 88.2% (inactive). The same compound yielded a double positive events in assay [6] of 43.2%. For the same compound, the vesicle binding response in assay [6] was 158% (inactive). The inhibition in assay [7] was -1.3% (inactive); in assay [11], 1.72% (inactive); in [15], 9% (inactive). In [8], the superoxide response (% of plate) was 111% (inactive). Besides, the aptamer binding inhibition in assay [9] is 0% (inactive). Further, the response in assay [10] was -19.4% (inactive); in assay [12] it was 8.07% (inactive). The binding (% of control) in assay [13] was 107% (inactive). The efflux inhibition (fraction of control) in [14] is 0.09 (inactive). In addition, the differentiation response in assay [16] is 20.5% (inactive).
For the compound `CC(C)C1CC(CCNCc2ccc(N(C)C)cc2)(c2ccccc2)CCO1` (stereo not given), the percent of DMSO control GFP in [1] was 95.2% (inactive). Moreover, the GFP response vs DMSO in [2] was 105% (inactive); in assay [4], 76.5% (inactive). Also, in assay [3], the percent response of DMSO control was 118% (inactive). The GFP response, % of DMSO in [5] was 87.7% (inactive). This compound yielded a double positive events in [6] of 58.6%. Moreover, the vesicle binding response in [6] is 200% (inactive). Further, the inhibition in [7] was 9.37% (inactive); in assay [11], -7.09% (inactive); in assay [15], 8% (inactive). Moreover, in assay [8], the superoxide response (% of plate) is 112% (inactive). The aptamer binding inhibition in assay [9] was -4% (inactive). In addition, the response in assay [10] is 3.92% (inactive); in assay [12] it was 0.42% (inactive). In [13], the binding (% of control) is 111% (inactive). Further, in [14], the efflux inhibition (fraction of control) is -0.09 (inactive). The differentiation response in [16] is -1.64% (inactive).
